Screening data as filed in PubChem BioAssay.
TAR Tat displ: TAR RNA-Tat peptide displacers, HIV-1, primary screen, biochemical, FRET, FAM/TAMRA-labeled Tat; 0.6% of 100,000 active; HIV-1 TAR RNA, Tat peptide displacement FRET; stronger effect = higher value; z-score (no concentration beside the values); AID 1259389, 2018; active = z-score of 3 or more in at least 2 runs
CDC25B-CDK2 inh: primary biochemical HTRF screen for blockers of M-phase inducer phosphatase 2 binding to CDK2/cyclin A; z-score (no concentration beside the values); HTRF CDC25B-CDK2/CyclinA binding, anti-His/anti-Flag; stronger effect = higher value; AID 1259370, 2018; P30305+P24941; 0.72% of 94,000 active; in the data active = z-score above about 3.2
* marks the source's active call; other numbers are inactive results; · = no result given. Compounds with a hit are over-represented: about 0.93% of the library has one in this group of screens.

SMILES	TAR Tat displ	CDC25B-CDK2 inh
CC(C)OC(=O)C(C(=O)C(F)(F)F)c1cc(NS(=O)(=O)c2ccc(Br)cc2)c2ccccc2c1O (stereo unspecified)	·	18.7*
O=c1cc(-c2ccc(O)c(O)c2)oc2cc(O)cc(O)c12	33.1*	·
Cc1cc2c(cc3c(=O)n(CCCC(=O)NCCN4CCOCC4)nc(C)n32)o1	-1.54	-2.89
OCCNCc1cccc(Oc2nnnn2-c2ccccc2)c1	0.8	·
CCc1ccc(C2CC(=O)N3CN(C4CCCCC4)CSC3=C2C#N)cc1 (stereo unspecified)	-1.18	3.9*
CC1CC(C)CN(c2cc(NCCCC(=O)O)c3c4c(onc24)-c2ccccc2C3=O)C1 (stereo unspecified)	-1.81	3.04*
O=C1CC(c2cccc(F)c2)C2=C(CC(c3cccs3)CC2=O)N1 (stereo unspecified)	1.02	-0.2
CCCN(CCC)C(=O)c1nn(C)c2c1COc1ccccc1-2	1.46	-0.95
CC1=C(c2ccc(C(C)C)cc2)S(=O)(=O)NC1=O	-0.77	0.67
COc1ccc(-c2cc3c4c(C)n(Cc5ccccc5)c(C)c4c(C)nn3c2)cc1	-0.42	-1.81
Cc1ccc(Cl)cc1N1CCN(S(=O)(=O)c2cc3c(cc2C)N(C)CCO3)CC1	1.67	·
COc1ccc(Cl)cc1Nc1nc(-c2c(C)nc3ccccn23)cs1	8.26*	6.62
CSc1ccccc1C(=O)c1ccccc1C(=O)O	·	-1.54
CCN(Cc1ccccc1)C(=O)CSc1nncn2c1cc1occc12	6.69*	·
O=C(Nc1ccccc1)Nn1cnnc1	·	-0.44
COc1ccc(-c2cc3c4c(C)n(C)c(C)c4c(C)nn3c2)cc1	11.1*	1.96
O=C1C[C@@H](c2ccc(O)c(O)c2)Oc2c1ccc(O[C@@H]1O[C@H](CO)[C@@H](O)[C@H](O)[C@H]1O)c2O	17.2*	·
COc1ccc(C2C3=C(Nc4nc(N)[nH]c(=O)c42)c2ccccc2C3=O)cc1 (stereo unspecified)	3.7*	13.8*
COC(=O)c1ccc(N2Cc3cccc(OC)c3Oc3ncccc32)s1	1.38	-0.51
COc1ccc(-c2c(N)n[nH]c2C)cc1OC	0.76	-2.18
CCc1ccccc1N1CSC2=C(C#N)C(c3cccs3)CC(=O)N2C1 (stereo unspecified)	-0.35	6.73*
CC(=O)Oc1cc2c(C(=O)NC3CCS(=O)(=O)C3)c(C)oc2c2ccccc12 (stereo unspecified)	-7.68	9.98*
O=C(CSc1nc(-c2ccc(Cl)cc2)nc2cc(=O)[nH]n12)Nc1ccccc1	16.8	·
Cc1ccc([C@@H]2Nc3c(F)cccc3[C@@H]3C=CC[C@@H]32)cc1	·	-1.75
COc1ccc(C(=O)CSc2nnc(-c3ccco3)c(-c3ccco3)n2)cc1	20.2*	-1.2
SMILES	TAR Tat displ	CDC25B-CDK2 inh
Cc1nc2ccccc2n1Cc1nnc2n1N=C(c1ccccc1)CS2	2.16	·
C[C@](N)(Cc1ccc(O)c(O)c1)C(=O)O	25.7*	0.01
CC(=O)c1cccc(N2C(=O)C3CC=CCC3C2=O)c1 (stereo unspecified)	·	-2.64
COc1cc2ncc(S(=O)(=O)c3ccccc3)c(N3CCCCC3)c2cc1OC	-0.26	5.93*
COc1ccc(-c2nc(-c3cccs3)c(-c3cccs3)[nH]2)cc1O	1.25	18.3*
Cc1oc2ccc(NS(=O)(=O)c3ccc(F)cc3)cc2c1C(=O)O	1.66	0.13
CCn1cnc2cc(NCc3cccc(Br)c3)ccc21	0.37	13.4*
Cc1occc1-c1nnc(SCC(=O)Nc2ccc(Cl)cc2)o1	3.78	10.2*
O=C1NC(c2cccc(O)c2)c2c1n[nH]c2-c1ccco1 (stereo unspecified)	-0.63	2.27
CCOC(=O)c1ccc(NC2=C(N3CCCCC3)C(=O)c3ccccc3C2=O)cc1	·	17.2*
Cc1ccc(-n2ccc(=O)c(C(=O)Nc3nonc3-c3ccc(Cl)cc3)n2)cc1	0.96	-0.16
Cc1ccc(-c2csc(-c3cc4c([nH]c3=O)CC(c3ccccc3)CC4=O)n2)cc1 (stereo unspecified)	-6.32	-0.21
COc1ccc(CNc2ccc3c(c2)ncn3C)cc1OC	1.31	2.26
CCOc1ccc2nc(SCCc3ccccc3)[nH]c2c1	3.32	0.22
COc1ccc(C2Nn3c(C)nnc3SC2C(=O)N2CCCC2)cc1Br (stereo unspecified)	-1.31	-2.68
COc1ccc(C)cc1S(=O)(=O)Nc1cc(N2CCCS2(=O)=O)ccc1C	0.4	·
Cc1[nH]c2ccccc2c1C1=CCN(S(=O)(=O)c2ccc(Cl)cc2)CC1	-0.19	-1.58
COc1ccc2oc(=O)c(-c3csc(Nc4ccccc4)n3)cc2c1	·	-2.13
COc1ccc(C(=O)CSc2ccc(-c3cccs3)nn2)cc1	0.45	·
Cc1c(C(=O)NCCCN2CCCC2=O)oc2ccc3c(c12)C(=O)CC1(CCC(C)CC1)O3 (stereo unspecified)	0.89	2.77
Cc1cccc(-c2nc3sc(C)cc3c(=O)o2)c1	1.3	7.59*
CC(C)c1nnc(NC(=O)C(=O)c2c[nH]c3ccccc23)s1	2.02	-1.28
CCN1CCN(C(=O)CCCn2c(=O)c3cccn3c3cccnc32)CC1	-0.32	·
CCOc1cc(C2CC(=O)N3CN(c4ccc(Br)cc4)CSC3=C2C#N)ccc1O (stereo unspecified)	26.8*	2.96
CC1=CC(C)C(CN(C2CCCCC2)S(=O)(=O)c2ccc(N)cc2)C(C)C1 (stereo unspecified)	1.22	-0.38
SMILES	TAR Tat displ	CDC25B-CDK2 inh
Cc1cc2c(cc3n2CC(C)(C(=O)NC2CCCCC2)N(C(C)C)C3=O)o1 (stereo unspecified)	7.24*	·
NNC(=O)c1csc(-c2ccccc2)n1	·	-1.1
COc1ccc2nc(C)cc(Nc3ccc(Br)cc3)c2c1	0.52	-2.53
O=C(CSc1n[nH]c(-c2ccco2)n1)c1ccc(Cl)cc1	17*	-2.18
N#Cc1ccc(-c2c(N)oc(-c3cccs3)c2C#N)cc1	·	-1.64
Cc1ccc(C)n1-c1cccc(N)c1	-3.17	4.02
CCc1ccc2ncc(S(=O)(=O)c3ccccc3)c(N3CCCC3)c2c1	-2.49	9.11*
CCc1nn(CC(=O)N2CCC(N3CCCCC3)CC2)c(=O)c2cc3occc3n12	-0.27	-0.02
COCCNC(=O)Nc1ccc2sc(NS(=O)(=O)c3ccccc3)nc2c1	2.63	·
CCCCCc1ccc(S(=O)(=O)N2CCN(CCc3ccccc3)CC2)cc1	·	-1.91
COc1ccc(CN2CSC3=C(C#N)C(c4ccc(OC)cc4)CC(=O)N3C2)cc1 (stereo unspecified)	2.34	6.34*
O=c1cc(-c2cc(O)c(O)c([C@@H]3O[C@H](CO)[C@@H](O)[C@H](O)[C@H]3O)c2)oc2cc(O[C@@H]3O[C@H](CO)[C@@H](O)[C@H](O)[C@H]3O)cc(O)c12	24.7*	·
COc1ccc(Br)cc1C1CC(=O)N2CN(C3CCCCC3)CSC2=C1C#N (stereo unspecified)	-0.3	-0.77
Cc1nc2c(c(C)c1CCC(=O)NCCN1CCN(C)CC1)c(=O)n(C)c(=O)n2C	2.54	-1.19
Cn1c(=O)c2c(SCC(=O)N3CCOCC3)nc(-c3ccco3)nc2n(C)c1=O	·	-2.12
